The target of one experiment is CXorf56. The experiment can be described thus: pooled miR-30 sensor sort-seq; sequence = guide strand. As to conditions: shRNA.
In the case of TTTCTGAGTATATATGTTCGTT, the sensor-assay potency score (higher = more potent) was -0.396.

In turn, TTCTGAGTATATATGTTCGTTT registered a sensor-assay potency score (higher = more potent) of -0.865.

The sequence TATGAGTCAGCAACTTCCCTAG came in with a sensor-assay potency score (higher = more potent) of 0.0765.

For TTTCTCTAACTGGCAGTCCAGC, the sensor-assay potency score (higher = more potent) is -1.26.

The sequence TACTGCTCCATCCACAATGAAG displayed a sensor-assay potency score (higher = more potent) of -1.81.

A further experiment deals with CYB5D1. The experiment is described as above. As to conditions: shRNA.
Consider TACTTGATCTTCTTGTATCATT, for which the sensor-assay potency score (higher = more potent) was -1.02.

TAGCGGTGTAGGATTTCCCATA: the sensor-assay potency score (higher = more potent) is -1.38.

With TTGAAGTACAGAAGTATTGCAG, the sensor-assay potency score (higher = more potent) came out at 0.794.

The sequence TTAATGATGCGGATGCTCCGGG displayed a sensor-assay potency score (higher = more potent) of -0.0268.

TATTCCTGTGCCAATGACGTTA: the sensor-assay potency score (higher = more potent) is -0.429.

For TACAGAAGTATTGCAGGTGTGT, the sensor-assay potency score (higher = more potent) worked out at 0.111.

On to TTTGGATCAAACCAGTGGCTGA, for which the sensor-assay potency score (higher = more potent) was -1.34.

For the sequence TACGTCTTGAGTCTACACGAGT, the sensor-assay potency score (higher = more potent) is -1.09.

TACTGAGATAGTCAAATTCTTC registered a sensor-assay potency score (higher = more potent) of -1.34.

In turn, TGAAGTACAGAAGTATTGCAGG had a sensor-assay potency score (higher = more potent) of -0.202.

Source of the values: the OligoGym collection.
Note: reference of the scale not given here.
